Substitutions are numbered along the chain they refer to.
How the values were obtained:
Test in all cases: HT-SELEX; high values mean tight binding
Conditions in all cases: protein: recombinant; vector His6-GST; dsDNA, one strand shown
SALL4 ZFC4 WT (HT-SELEX) = target: T1, SALL4 ZFC4 WT (HT-SELEX) (Mus musculus, UniProt Q8BX22 870-940)
T1 sequence: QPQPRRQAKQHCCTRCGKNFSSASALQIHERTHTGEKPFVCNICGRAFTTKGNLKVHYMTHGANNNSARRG
Procedure, shortened: (§1)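 In triplicate selections of up to 6 cycles, purified recombinant mouse SALL4 zinc finger cluster 4 (residues 870–940, 1 µg) was incubated 10 min at room temperature with library DNA (1.5 µg, then 200 ng) in 100 µl of 10 mM Tris–HCl pH 7.5, 50 mM NaCl, poly(dI-dC) and DTT, and complexes were captured on Ni2+ beads, washed and PCR-amplified. Sequencing was done on MiSeq with scanning for 6-mers. The binding signal is each canonical k-mer's read fraction, reported as fold change against the initial random library.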

[1] = target: T2, SALL4 ZFC4 R900W (HT-SELEX) (Mus musculus, UniProt Q8BX22 870-940, R900W)
T2 sequence: T1 sequence with R31W
Procedure, shortened: as §1

[2] = target: T3, SALL4 ZFC4 G921D (HT-SELEX) (Mus musculus, UniProt Q8BX22 870-940, G921D)
T3 sequence: T1 sequence with G52D
Procedure, shortened: as §1

Row | Sequence | binding signal (SALL4 ZFC4 WT (HT-SELEX)) [fold-change vs cycle 0] | binding signal [1] [fold-change vs cycle 0] | binding signal [2] [fold-change vs cycle 0]
1 | GACCCA | 0.39 ± 0.0219 | 0.467 ± 0.00775 | 0.59 ± 0.0677
2 | AGTAAC | 1.458 ± 0.009 | 1.62 ± 0.0372 | 1.49 ± 0.109
3 | ATCTGG | 0.78 ± 0.0274 | 0.839 ± 0.0522 | 0.901 ± 0.0524
4 | GCGTAA | 0.494 ± 0.0275 | 0.556 ± 0.0061 | 0.651 ± 0.033
5 | TGGACA | 0.662 ± 0.0418 | 0.761 ± 0.0205 | 0.847 ± 0.0377
6 | TCGACA | 0.525 ± 0.0359 | 0.609 ± 0.0106 | 0.731 ± 0.0296
7 | CTCCAC | 0.493 ± 0.0188 | 0.564 ± 0.0173 | 0.646 ± 0.0596
8 | AGCAGG | 0.42 ± 0.0145 | 0.478 ± 0.0232 | 0.561 ± 0.0608
9 | GTTCTA | 1.28 ± 0.0473 | 1.39 ± 0.0453 | 1.33 ± 0.108
10 | CGTTGA | 0.664 ± 0.053 | 0.763 ± 0.00493 | 0.839 ± 0.0136
11 | CTAGCA | 0.695 ± 0.0294 | 0.782 ± 0.0282 | 0.86 ± 0.0269
12 | CACCAG | 0.43 ± 0.0196 | 0.526 ± 0.014 | 0.606 ± 0.0242
13 | CTCCTC | 0.611 ± 0.00845 | 0.705 ± 0.0481 | 0.774 ± 0.0379
14 | TGAAAA | 2.04 ± 0.151 | 1.73 ± 0.0528 | 1.57 ± 0.0962
15 | CAGTTA | 1.43 ± 0.0431 | 1.46 ± 0.0224 | 1.36 ± 0.0634
